Rows were chosen to be rich in hits. Some 9.4% of all compounds tested hit in one or more screens of this group.
ELG1 DNA repair: inhibitors of ELG1-dependent DNA repair in HEK293T cells; HEK293T ELG1-luciferase reporter, luminescence, 16 h; DNA damage induced by 5-fluorouridine; Potency, µM (titrated, usually from 46.1 µM), hits mostly inhibitors; 330,000 tested, 2.3% active; AID 504467; further: nearly all actives have a fitted effect of over 55% in size
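5-Fluorouridine DNA damage + compound/DMSO, 2,000 cells/well, 16 h, 37 °C/5% CO2. ONE-Glo, 30 min RT, luminescence. Readout = decrease in reporter signal.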
Rab9 prom act: activates the Rab9 promoter; Potency, µM (series often up to 9.22 µM), actives largely listed as activators; 320,000 tested, 2.8% active; Huh7 Rab9 promoter-luciferase reporter, luminescence, 24 h; further: nearly all actives have a fitted effect of over 60% in size
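Stable Rab9-luc Huh7, 1500 cells/well, 2 h settle; cmpd in DMSO, 24 h, 37 °C/5% CO2; luciferase reagent 10 min RT; luminescence.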
ELG1 genotox: genotoxicity induction in ELG1-luciferase HEK293T cells. HEK293T ELG1-luciferase reporter, luminescence, 16 h. Potency, µM (titrated, usually from 46 µM), usual class: activators. AID 504466. 330,000 tested, 1.3% active; further: nearly all actives have a fitted effect of over 60% in size
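Quantitative HTS format in 1536-well plates. HEK293T ELG1-luciferase reporter cells receive test compound and are incubated 16 hr at 37 °C, 5% CO2; ONE-Glo added, 30 min room temperature, then luminescence read.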
NPC1 prom act: activates the NPC1 promoter. AID 485313. 320,000 tested, 2.4% active. Potency, µM (top dose mostly 9.22 µM), hits mostly activators. Huh7 NPC1 promoter luciferase reporter, 24 h; further: nearly all actives have a fitted effect of over 60% in size
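Luminescence from an NPC1 promoter-driven luciferase reporter in stably transfected Huh7 cells was measured after 24 h compound treatment at 37 °C, followed by 10 min ambient incubation with luciferase detection reagent.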
SMN2 splice up: enhancers of SMN2 splice variant expression; 210,000 tested, 2.8% active; HEK293 SMN2-luciferase splicing reporter, luminescence, 30-36 h; Potency, µM (doses to about 46.1 µM), usual class: activators; further: nearly all actives have a fitted effect of over 55% in size
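HEK293 cells carry an SMN2 […]–luciferase reporter in which exon 7 inclusion puts luciferase in frame. Cells were plated 10-12 h before compound addition, then incubated 30-36 h at 37C. ONE-Glo luminescence was read; sodium butyrate at 4.5 mM final served as control.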
FLuc modulator: firefly luciferase modulation, counter-screen for miR-21 project; P08659; purified FLuc, Km substrates, luminescence inhibition; Potency, µM (series often up to 57.5 µM), most hits filed as inhibitors; 360,000 tested, 6.9% active; AID 588342; further: nearly all actives have a fitted effect of over 55% in size
Target sequence (P08659 whole entry, looked up): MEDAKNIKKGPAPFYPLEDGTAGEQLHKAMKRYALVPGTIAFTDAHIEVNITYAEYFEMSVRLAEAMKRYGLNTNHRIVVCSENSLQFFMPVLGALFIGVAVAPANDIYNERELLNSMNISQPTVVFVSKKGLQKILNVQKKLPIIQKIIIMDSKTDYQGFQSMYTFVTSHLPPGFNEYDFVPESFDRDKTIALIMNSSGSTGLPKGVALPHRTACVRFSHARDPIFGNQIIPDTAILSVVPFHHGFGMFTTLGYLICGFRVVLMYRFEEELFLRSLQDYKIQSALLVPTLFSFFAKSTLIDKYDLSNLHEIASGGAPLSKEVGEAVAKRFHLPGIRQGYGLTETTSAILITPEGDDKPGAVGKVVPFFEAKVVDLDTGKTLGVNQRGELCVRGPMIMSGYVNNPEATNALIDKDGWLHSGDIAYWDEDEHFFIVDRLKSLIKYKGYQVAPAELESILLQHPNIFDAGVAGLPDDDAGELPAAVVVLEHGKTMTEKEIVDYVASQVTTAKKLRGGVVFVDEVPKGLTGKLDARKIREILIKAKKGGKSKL
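Biochemical qHTS of compounds, final roughly 60 µM downward over six points, against 10 nM purified firefly luciferase using Km concentrations of substrates (10 uM D-luciferin, 10 uM ATP) in Tris acetate pH 7.5 buffer; luminescence output.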
Hits are given with their value; i = inactive; ? = inconclusive; nt = no result shown; [ ] = another dose, or the depositor's remark. The call rests on the fitted dose curve; in most records, active means well fitted curve in the direction sought with a large enough effect; inconclusive means small, poorly fitted or top-dose-only effect, or another doubt; inactive means no such curve, though single readings can be large; an effect the other way counts as inactive or inconclusive.

SMILES | ELG1 DNA repair | Rab9 prom act | ELG1 genotox | NPC1 prom act | SMN2 splice up | FLuc modulator
COc1ccc(/C=C/C(=O)Oc2cc(O)cc(O)c2)cc1 | i | i[1.84 µM] | i | i | nt | 15.1µM
CCOc1ccccc1NC(=O)Cn1c(=O)ccc2cc(S(=O)(=O)N3CCCC3)ccc21 | nt | nt | nt | nt | nt | i
COc1ccc2[nH]c(=O)c(CN(Cc3cccs3)C(=S)Nc3cccc(C)c3)cc2c1 | 5.8µM | i | i | i | i | i
O=C(NCCOc1ccc(Cl)cc1)c1ccc2c(c1)OCCO2 | ? | 3.55µM | ? | 3.16µM | nt | 8.49µM
Cc1cccc(N2CCN(C(=O)CN3CCSc4ccccc43)CC2C)c1 (stereo not given) | nt | nt | nt | nt | nt | i
COc1ccc(CNC(=O)c2cc(-c3ccccc3OC)on2)cc1 | i | i | i | i | i | 17µM
CSCC[C@H](NC(=O)[C@@H]1Cc2ccccc2CN1)C(=O)Nc1ccc2c(c1)OCCO2 | ? | ? | ? | ? | nt | 15µM
COCC(=O)Nc1nc2ccccc2s1 | nt | nt | nt | nt | i | ?
CCc1c(C)nc2cc(-c3cccc(Br)c3)[nH]n2c1=O | ? | ? | i | ? | nt | 12µM
COc1ccc(NC(=O)CSC2=Nc3ccccc3C3=NC(CCC(=O)NC4CCCCC4)C(=O)N23)cc1Cl (stereo not given) | nt | nt | nt | nt | i | i
Cc1nc2cccnc2n1-c1cccc(C(=O)NCc2ccc(OC(C)C)cc2)c1 | nt | nt | nt | nt | nt | i
CCC(CC)NC(=O)/C=C/c1ccccc1Cl | ? | i | i | i | ? | ?
Clc1ccc(Cc2ccc(SCc3ccccc3)nn2)c(Cl)c1 | i | i | i | i | i | i
CC(C)(C)C1CCc2c(sc(NC(=O)Cn3nnc(-c4cccc(C(F)(F)F)c4)n3)c2C#N)C1 (stereo not given) | nt | nt | nt | nt | i | i
CCOC(=O)CNc1oc(-c2ccccc2)nc1-c1ccccc1 | nt | nt | nt | nt | i | nt
CC1CCc2nc(NC(=O)c3ccc(N4C(=O)CCC4=O)cc3)sc2C1 (stereo not given) | i | i | i | i | nt | 9.53µM
COc1ccc(CC(=O)N/N=C(/C)c2ccco2)cc1 | i | i | i | i | nt | i
CCCCN(CC)C(=O)CSc1nc2ccccc2c(=O)n1Cc1ccco1 | nt | nt | nt | nt | nt | i
O=C(O)c1cccc(NC(=O)c2ccc(CN3C(=O)c4ccccc4C3=O)cc2)c1 | i | i | i | i | nt | 12µM
COc1cccc(COc2ccc3c(C)cc(=O)oc3c2)c1 | ? | 2.8µM | 7.3µM | 2.2µM | nt | 3µM
Cc1ccc(-n2c(=S)[nH]c3sc4c(c3c2=O)CCc2ccccc2-4)cc1 | i | i | i | i | nt | i
COCCn1c(SCC(=O)Nc2ccc(S(=O)(=O)N(C)C)cc2)nc2ccccc21 | 15µM | i | i | i | i | i
O=C(/C=C/Nc1cccc([N+](=O)[O-])c1)c1cccs1 | ? | 3.16µM | ? | i | 15.8µM | 1.69µM
CCc1ccc(OC(=O)c2cccnc2)cc1 | i | i | i | i | nt | 11µM
Cc1cccc(C)c1NC(=O)c1csc2c1CCCC2 | nt | nt | nt | nt | i | i
SMILES | ELG1 DNA repair | Rab9 prom act | ELG1 genotox | NPC1 prom act | SMN2 splice up | FLuc modulator
O=C(NCc1ccc(-c2nc3ccccc3s2)cc1)c1cc2ccccc2o1 | ? | i | i | i | nt | ?
CCCN(CCC)C(=O)c1nn(C)c2c1CSc1ccc(C)cc1-2 | nt | nt | nt | nt | nt | i
CC(=O)Nc1ccc(Nc2nc(-c3sc(NC(C)=O)nc3C)cs2)cc1 | 23µM | i | i | i | nt | ?
Cc1cc2oc(=O)c(CC(=O)NCCCO)c(C)c2c2occ(C(C)(C)C)c12 | i | i | i | i | nt | 10.7µM
COc1cccc(NC(=O)CN2C(=O)CC(c3ccco3)Sc3ccccc32)c1 (stereo not given) | nt | nt | nt | nt | i | i
COc1ccc(C)cc1NC(=O)CNC(c1ccccc1)c1ccc(C)cc1 (stereo not given) | 6.5µM | i | i | i | nt | i
COc1ccc(C(=O)C2CCN(C(=O)Nc3ccc(C)cc3)CC2)cc1 | i | i | i | i | nt | 4.78µM
Cc1cccc(C2Nc3cccc4cccc(c34)N2)c1 | i | i | i | ? | nt | 21µM
CCCCCc1ccc(-c2cn(Cc3cccc(OC)c3)nn2)cc1 | i | i | i | i | nt | ?
COc1cc(C(=O)Nc2ccc3c(c2)OCCO3)ccc1OC(C)C | ? | 3.2µM | ? | ? | 11µM | 7.6µM
CS(=O)(=O)N1CCN(c2nc(-c3ccc(F)cc3)cs2)CC1 | ? | i | i | i | i | 10.7µM
Cc1ccc(C(=O)CSc2nc(C)cc(C)c2C(=O)Nc2cccc(C)c2)cc1 | nt | nt | nt | nt | nt | i
Cc1ccc2nc(-c3ccccc3N)[nH]c2c1 | ? | 0.5µM | 1.2µM | 1.1µM | 7.1µM | 0.76µM
O=[N+]([O-])c1cnc2nc(-c3ccncc3)nn2c1O | i | i | i | i | i | 21µM
CC(C)c1ccc(NC(=O)C2CCCN(S(=O)(=O)c3cccc4nsnc34)C2)cc1 (stereo not given) | nt | nt | nt | nt | i | i
CCCOc1ncnc2c1[nH]c1ccccc12 | ? | i | i | i | i | 16.9µM
CCOC(=O)C1=C(CSc2nc(-c3ccccc3)ccc2C#N)OC(N)=C(C#N)C1c1ccc(OC)cc1 (stereo not given) | ? | i | ? | i | i | 15.1µM
O=C(N/N=C/c1ccc2c(c1)OCO2)c1ccc(NS(=O)(=O)c2cccs2)cc1 | i | i | i | i | i | 9.53µM
O=C(Nc1ccccn1)c1ccco1 | ? | ? | i | ? | ? | ?
COc1ccc(/C=C/C(=O)Nc2ccc(Cl)c(Cl)c2)cc1 | nt | nt | nt | nt | i | 4.8µM
COc1ccccc1/C=C/C=N/NC(=O)c1cnccn1 | ? | i | i | i | nt | ?
CC(=O)CSc1ncnc2sc3c(c12)CCC(C)C3 (stereo not given) | i | i | i | i | i | 15µM
O=C1/C(=C\c2cc([N+](=O)[O-])ccc2O)SC(=S)N1Cc1ccc(Cl)cc1 | 18µM | i | i | i | nt | i
COc1ccccc1NC(=O)COC(=O)c1c(C)nn(-c2ccccc2)c1C | i | ? | i | ? | nt | 7.57µM
COC(=O)c1sccc1NC(=O)c1ccccc1 | i | i | i | i | i | i
SMILES | ELG1 DNA repair | Rab9 prom act | ELG1 genotox | NPC1 prom act | SMN2 splice up | FLuc modulator
O=C(Nc1nnc(C2CC2)s1)C1COc2ccccc2O1 (stereo not given) | ? | 0.89µM | 4.1µM | 2.8µM | 5.6µM | 11µM
O=C(NCC1(c2ccccc2)CCCC1)C(=O)Nc1cccc(Br)c1 | nt | nt | nt | nt | i | i
COc1ccc2c(c1)O[C@@H](c1cccc(C(F)(F)F)c1)[C@H](OC(=O)Nc1cc(OC)c(OC)c(OC)c1)C2=O | nt | nt | nt | nt | i | nt
O=C(N/N=C/c1ccsc1)c1c[nH]c2ccccc12 | ? | 2.8µM | 16µM | 3.5µM | nt | 11µM
CS[C@]12C(=O)C[C@]3(C)[C@@H](CC[C@@]3(O)C(=O)CO)[C@@H]1CCC1=CC(=O)CC[C@]12C | nt | nt | nt | nt | i[9.22 µM] | nt
N/C(=N\c1nc2ccccc2o1)NC(=O)c1ccccc1Br | ? | ? | i | ? | nt | 12µM
